From PubChem BioAssay (NCATS)
Results filed as inconclusive are left out. Entries that show only a call come without a potency. A number with no mark means an inactive call. Calls of active or inactive are those of the source. Calls follow the shape of the dose curve; as a rule, active = well fitted curve in the direction sought with a large enough effect; inconclusive = small, poorly fitted or top-dose-only effect, or another doubt; inactive = no such curve, though single readings can be large; an effect the other way counts as inactive or inconclusive.

What was measured:
[1] = BET inhibitor-based combinations targeting novel dependencies in MECOM-rearranged (r) AML: SET-2 cell line (AID 2202231); conditions: SET-2 AML cells viability, CellTiter-Glo luminescence, 48 h; viability: hits give low values, concentration not given here; also: nearly all actives have a fitted effect of over 35% in size
Method in brief: (§1)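 500 cells/well; 11-pt dose curve; 48 h, standard incubator; CellTiter-Glo luminescence after 15 min RT; DMSO/empty-well normalization; AUC plus Z-AUC (mean-centered within each line).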

[2] = BET inhibitor-based combinations targeting novel dependencies in MECOM-rearranged (r) AML: MV-4-11 cell line (AID 2202233); also: nearly all actives have a fitted effect of over 45% in size
Method in brief: (§2)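 Cells were plated at 500 per well and exposed to each drug across an 11-point dose range for 48 hr at standard incubator conditions. Viability was read by CellTiter-Glo luminescence, and activity was expressed as AUC and per-cell-line Z-transformed AUC.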

[3] = BET inhibitor-based combinations targeting novel dependencies in MECOM-rearranged (r) AML: UCSD-AML1 cell line (AID 2202235); also: nearly all actives have a fitted effect of over 40% in size; as to viability (% of control): series mostly up to about 46 µM
Method in brief: as §2

[4] = BET inhibitor-based combinations targeting novel dependencies in MECOM-rearranged (r) AML: AML-191 cell line (AID 2202236; also: nearly all actives have a fitted effect of over 35% in size)
Method in brief: as §1

[5] = BET inhibitor-based combinations targeting novel dependencies in MECOM-rearranged (r) AML: AML-194 cell line (AID 2202237; also: nearly all actives have a fitted effect of over 40% in size)
Method in brief: as §1

[6] = BET inhibitor-based combinations targeting novel dependencies in MECOM-rearranged (r) AML: HNT-34 cell line (AID 2202234); also: nearly all actives have a fitted effect of over 35% in size
Method in brief: as §2
Potency is read from the fitted curve at half-maximal effect.

C=CC(=O)N[C@H]1CCOC[C@H]1Nc1ncc2cc(-c3c(Cl)c(OC)cc(OC)c3Cl)ccc2n1
viability [1]: 104% | Potency [2]: 18.6 µM (active) | Potency [3]: inactive | Potency [4]: inactive | Potency [5]: inactive

CC1(C)O[C@@H]2C[C@H]3[C@@H]4C[C@H](F)C5=CC(=O)C=C[C@]5(C)[C@@]4(F)[C@@H](O)C[C@]3(C)[C@]2(C(=O)CO)O1
viability [1]: 113% | Potency [2]: inactive | Potency [6]: inactive | Potency [3]: inactive | Potency [4]: inactive | Potency [5]: inactive

C=C1[C@H](OC(=O)/C=C(\C)CC)C[C@@H](C(C)C)[C@@H]2[C@H]([C@@H](C)OC(C)=O)C(=O)C[C@@H]12
Potency [1]: 16.6 µM (active) | Potency [2]: 18.6 µM (active) | Potency [3]: inactive

CCS(=O)(=O)Nc1ccc2[nH]c(O)c(C(=Nc3ccc(CN4CCCCC4)cc3)c3ccccc3)c2c1
Potency [1]: 2.63 µM (active) | Potency [2]: 0.0295 µM (active) | Potency [6]: 0.148 µM (active) | Potency [4]: 0.0661 µM (active) | Potency [5]: 0.0934 µM (active)

O=c1oc2cc(O)ccc2s1
viability [1]: 106% | Potency [2]: inactive | Potency [6]: inactive | Potency [3]: inactive | Potency [4]: inactive | Potency [5]: inactive

CN(C)C/C=C/C(=O)Nc1cc2c(Nc3ccc(F)c(Cl)c3)ncnc2cc1O[C@H]1CCOC1
Potency [1]: 4.68 µM (active) | Potency [2]: 1.18 µM (active) | Potency [6]: 2.95 µM (active) | Potency [4]: 7.42 µM (active) | Potency [5]: 7.42 µM (active)

CC(C)=CCC/C(C)=C/CC/C(C)=C/CSc1ccccc1C(=O)O
viability [1]: 106% | Potency [2]: 11.8 µM (active) | Potency [3]: inactive | Potency [4]: inactive | Potency [5]: inactive

CCCS(=O)(=O)c1nc(NC2CC2)cc(-c2ccc3c(ccn3C3CC(C)(C)NC(C)(C)C3)c2)n1
Potency [1]: 2.21 µM (active) | Potency [2]: 2.48 µM (active) | Potency [6]: 3.12 µM (active) | Potency [4]: 3.12 µM (active)

CC1=C(/C=C/C(C)=C/C=C/C(C)=C/C=C/C=C(C)/C=C/C=C(C)/C=C/C2=C(C)CCCC2(C)C)C(C)(C)CCC1
viability [1]: 103% | Potency [2]: 23.5 µM (active) | Potency [3]: inactive | Potency [4]: inactive | Potency [5]: inactive

COc1cc2ncn(-c3cc(OCc4ccccc4C(F)(F)F)c(C(N)=O)s3)c2cc1OC
Potency [1]: 1.86 µM (active) | Potency [2]: 2.09 µM (active) | Potency [3]: 2.35 µM (active) | Potency [4]: 1.48 µM (active) | Potency [5]: 1.05 µM (active)

CSC[C@H]1CN(Cc2c[nH]c3c(N)ncnc23)C[C@@H]1O
viability [1]: 110% | Potency [6]: inactive | Potency [3]: inactive | Potency [4]: inactive | Potency [5]: inactive

CCn1c(=O)c(-c2ccc(-c3cncc(C)n3)cc2Cl)cc2cnc(NCCC3CCN(C)CC3)nc21
viability [1]: 93.7% | Potency [2]: 1.18 µM (active) | viability (% of control) [3]: 99.8% [at 5.12 µM] | viability (% of control) [5]: 89.1% [at 5.12 µM]

CCOC(=O)[C@H](CCc1ccccc1)N[C@H]1CCc2ccccc2N(CC(=O)O)C1=O
viability [1]: 115% | Potency [6]: inactive | Potency [3]: inactive | Potency [4]: inactive | Potency [5]: inactive

CCOC(=O)c1ccc(C#Cc2ccc3c(c2)C(C)(C)CCS3)nc1
viability [1]: 106% | Potency [2]: 0.662 µM (active) | Potency [3]: inactive | Potency [4]: 8.33 µM (active) | Potency [5]: inactive

C=CC(=O)N[C@H]1CN(c2nc(Nc3cn(C)nc3OC)c3ncn(C)c3n2)C[C@@H]1F
viability [1]: 87.8% | Potency [6]: inactive

CN(C)c1ccccc1CN1CCCN(Cc2ccccc2N(C)C)C1c1ccncc1
viability [1]: 99.7% | Potency [6]: inactive | Potency [3]: inactive | Potency [4]: inactive | Potency [5]: inactive

O=C(Nc1nccs1)C(c1cc(F)ccc1O)N1Cc2ccccc2C1=O (configuration not stated)
Potency [1]: 18.6 µM (active) | Potency [6]: 16.6 µM (active) | Potency [3]: inactive | Potency [4]: inactive | Potency [5]: inactive

CNC(=O)Cn1cc(-c2ccc3c(c2)C(F)CC32NC(=O)N(CC(=O)N(Cc3ccc(F)cc3)C(C)C(F)(F)F)C2=O)cn1 (configuration not stated)
Potency [1]: 3.72 µM (active) | Potency [6]: 0.0833 µM (active) | Potency [3]: 0.148 µM (active)

C[C@]12CC[C@@H]3c4ccc(O)cc4CC[C@H]3[C@@H]1C[C@@H](O)[C@@H]2O
viability [1]: 109% | Potency [6]: inactive | Potency [3]: inactive | Potency [4]: inactive | Potency [5]: inactive

CS(=O)(=O)c1ccc([C@@H](CC2CCCC2)C(=O)Nc2nccs2)cc1
viability [1]: 79.4% | Potency [6]: inactive | Potency [3]: inactive | Potency [4]: inactive

Nc1nc(OC(c2ccc(-c3cccc(F)c3)cc2)C(F)(F)F)cc(-c2ccc(C[C@@H](N)C(=O)O)cc2)n1 (some centres not stated)
viability [1]: 100% | Potency [2]: inactive | Potency [4]: inactive | Potency [5]: inactive

Cc1cc(C)c2c(c1)[C@@H](N(Cc1cc(C(F)(F)F)cc(C(F)(F)F)c1)c1nnn(C)n1)CCCN2CC1CCC(C(=O)O)CC1 (some centres not stated)
viability [1]: 101% | Potency [6]: 18.6 µM (active) | Potency [3]: inactive

COc1ccc(S(=O)(=O)NCc2ccc(C(=O)NCCc3ccc(Cl)cn3)cc2)cc1
viability [1]: 98% | Potency [6]: inactive | Potency [3]: inactive | Potency [4]: inactive | Potency [5]: inactive

CN(C(=O)CNC(=O)/C=C/c1cccc(Cl)c1)C1CCS(=O)(=O)CC1
Potency [1]: 0.662 µM (active) | Potency [6]: inactive | Potency [3]: inactive
